# Assay results published in PubChem BioAssay AID434931 (National Center for Advancing Translational Sciences (NCATS), 2010).
# Records with an inconclusive call do not appear. Calls of active or inactive are those of the source. The call rests on the fitted dose curve; in most records, active means well fitted inhibition curve with a large enough effect; inconclusive means small, poorly fitted or top-dose-only effect, or another doubt; inactive means no such curve, though single readings can be large or run the other way.
# Biological target: Neuropeptide S receptor (Homo sapiens) (UniProt Q6W5P4)
# Assay: Confirmation Concentration-Response Assay for Antagonists of the Neuropeptide S Receptor: Robust Characterization of Calcium Signal Transduction
# Details: CHO-NPSR cells, NPS-induced calcium fluorescence (FDSS); series mostly up to 31.6 µM
# Description: NIH Chemical Genomics Center [NCGC] NIH Molecular Libraries Probe Production centers Network [MLPCN] MLPCN Grant: X01-DA026210-01 Assay Submitter (PI): Heilig, Markus Alexander NCGC Assay Overview: Neuropeptide S receptor (NPSR), previously known as GPR154, is a recently de-orphanized G protein coupled receptor. Its endogenous ligand is the 20 amino acids peptide Neuropeptide S (NPS). […] NPS and its receptor are found in various tissues. Specifically they are highly expressed in brain areas that have been implicated in modulation of arousal, stress and anxiety. Central administration of NPS in mice produces an unusual profile of activity by inducing wakefulness and arousal, while at the same time suppressing anxiety. Therefore, NPSR may represent a novel drug target for the treatment of sleep and anxiety disorders. To identify NPSR antagonists, we developed a cell-based assay with transfected NPS receptor. NPS can stimulate the production of cAMP as well as release intracellular calcium in Chinese hamster ovary cells stably expressing NPS receptor. This change in intracellular calcium can be detected using a calcium indicator dye on a calcium imaging plate reader system (FDSS). This particular assay uses a high density of sampling across concentration-response space to establish more confidence estimates of potency.
# NCGC Assay Protocol Summary: A Chinese hamster ovary (CHO) cell line stably expressing the NPS receptor (CHO-NPSR) was obtained from Dr. Heilig lab at NIAAA and maintained in F-12 Kaighn's media (Invitrogen, Carlsbad, CA, 21127) supplemented with 10 % FBS, 100 units/ml penicillin, 100 ug/ml streptomycin and 250 ug/ml geneticin at 37C, 5% CO2 in a humidified atmosphere. Before the assay, aliquots of cells were frozen and stored at -135C. The assay was performed on a FDSS-7000 kinetic plate reader in 1536-well format. For both agonist (1-220s) and antagonist (221-400s) phases, the maximums of kinetic fluorescence responses were converted separately into text files using the instrument's software data export utility. Data for agonist response were normalized to the controls for basal activity (DMSO only) and 100% activation (NPS). […] AC50 values were determined from concentration-response data modeled with the standard Hill equation. NPS 1536-well FDSS assay protocol: (1) Frozen CHO-NPSR cells were thaw, washed once with fresh media and resuspended in F-12 Kaighn's media supplemented with 10 % FBS, 100 units/ml penicillin and 100 ug/ml streptomycin. Cells were plated at 3 ul/well (1200 cells) to black, clear-bottom, tissue-culture treated 1536-well plates, and then cultured at 37C, 5 % CO2 for 16 to 30 hours. (2) Add 3 ul of calcium dye (from High Performance PBX Calcium Assay Kit, BD Biosciences). The calcium dye was prepared according to the manufactory's instruction. (3) Incubation at 37C, 5 % CO2 for 60 to 120 min. (4) Load plates to FDSS-7000. The following steps were performed on FDSS-7000. (5) Record fluorescent background (Ex 480 nm, Em 520-560 nm) for 10 s. (6) Add 23 nl/well of compound in DMSO solution. The final titration for each compound was between 0.6 nM and 46 uM. Record agonist response for 210 s. (7) Add 2 ul of stimulation reagent (1X HBSS buffer, 0.1% BSA, 60 nM NPS). Record antagonist response for 140 s. Keywords: MLSMR, MLPCN, NIH Roadmap, qHTS, NCGC, NPS, Neuropeptide S Antagonists
# Chain of Neuropeptide S receptor (Homo sapiens) (Q6W5P4 whole entry, looked up): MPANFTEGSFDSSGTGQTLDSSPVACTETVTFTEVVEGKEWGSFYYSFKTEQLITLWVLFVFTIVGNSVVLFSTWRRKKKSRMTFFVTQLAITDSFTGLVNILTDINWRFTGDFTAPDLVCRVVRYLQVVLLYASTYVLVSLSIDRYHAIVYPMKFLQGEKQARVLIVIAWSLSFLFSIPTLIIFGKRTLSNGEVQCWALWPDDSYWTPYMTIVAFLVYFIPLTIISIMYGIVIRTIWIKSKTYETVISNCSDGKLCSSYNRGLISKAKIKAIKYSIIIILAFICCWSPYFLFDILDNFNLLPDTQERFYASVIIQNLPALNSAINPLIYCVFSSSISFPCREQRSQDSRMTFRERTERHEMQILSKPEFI
row,SMILES,Potency
1,O=C(CCc1ccccc1)Nc1ncnc2c1C(c1ccccc1)c1c(ccc3ccccc13)O2 (centres undefined),1960 nM (active)
2,Fc1ccc(-c2c(P(=S)(c3ccccc3)c3ccccc3)n3ccccc3[n+]2C/C=C/c2ccccc2)cc1,20.1 nM (active)
3,COc1cccc(C2c3c(ncn(-c4cccc(F)c4)c3=N)Oc3ccc4ccccc4c32)c1 (centres undefined),69.5 nM (active)
4,COc1cccc(C2c3c(ncn(-c4ccccc4Cl)c3=N)Oc3ccc4ccccc4c32)c1 (centres undefined),4380 nM (active)
5,COc1cccc(C2c3c(ncn(-c4cccnc4)c3=N)Oc3ccc4ccccc4c32)c1 (centres undefined),1740 nM (active)
6,COc1ccc(C2c3ccc4ccccc4c3Oc3ncn(CCN4CCOCC4)c(=N)c32)cc1OC (centres undefined),3480 nM (active)
7,COc1cccc(C2c3c(ncn(-c4cccc(Br)c4)c3=N)Oc3ccc4ccccc4c32)c1 (centres undefined),2460 nM (active)
8,CCOC(=O)CCCC(=O)Nc1ncnc2c1C(c1ccccc1)c1c(ccc3ccccc13)O2 (centres undefined),2200 nM (active)
9,COc1cccc(C2c3c(ncn(-c4ccccc4C)c3=N)Oc3ccc4ccccc4c32)c1 (centres undefined),5520 nM (active)
10,COc1ccc(C2c3c(nc(Cc4ccccc4)[nH]c3=O)Oc3ccc4ccccc4c32)cc1OC (centres undefined),inactive
11,N=c1c2c(ccn1CCc1ccccc1)Oc1ccc3ccccc3c1C2c1ccccc1 (centres undefined),492 nM (active)
12,CC(C)(C)OC(=O)Nc1ncnc2c1C(c1ccccc1)c1c(ccc3ccccc13)O2 (centres undefined),inactive
13,COc1ccc(C2c3c(ncn(Cc4ccccc4)c3=N)Oc3ccc4ccccc4c32)cc1OC (centres undefined),619 nM (active)
14,COc1cccc(C2c3c(ncn(-c4ccc(NC(C)=O)cc4)c3=N)Oc3ccc4ccccc4c32)c1 (centres undefined),4380 nM (active)
15,COc1cccc(C2c3c(ncn(-c4ccccn4)c3=N)Oc3ccc4ccccc4c32)c1 (centres undefined),4920 nM (active)
16,COc1ccc(C2c3c(nc(C)[nH]c3=O)Oc3ccc4ccccc4c32)cc1OC (centres undefined),inactive
17,COc1cccc(C2c3c(ncn(-c4ccccc4C(C)(C)C)c3=N)Oc3ccc4ccccc4c32)c1 (centres undefined),1740 nM (active)
18,COc1cccc(C2c3c(ncn(-c4cccc(OC)c4)c3=N)Oc3ccc4ccccc4c32)c1 (centres undefined),391 nM (active)
19,O=C(Cc1ccccc1)Nc1ncnc2c1C(c1ccccc1)c1c(ccc3ccccc13)O2 (centres undefined),1100 nM (active)
20,N=c1c2c(ccn1-c1ccccc1)Oc1ccc3ccccc3c1C2c1ccccc1 (centres undefined),220 nM (active)
21,COc1cccc(C2c3c(ncn(-c4ccc5c(c4)OCO5)c3=N)Oc3ccc4ccccc4c32)c1 (centres undefined),43.8 nM (active)
22,COc1cccc(C2c3c(ncn(-c4ccc(F)cc4)c3=N)Oc3ccc4ccccc4c32)c1 (centres undefined),2200 nM (active)
23,COc1cccc(C2c3c(ncn(-c4ccccc4OC)c3=N)Oc3ccc4ccccc4c32)c1 (centres undefined),1240 nM (active)
24,Cc1nc2ccccn2c1C(O)(c1ccccc1)c1ccccc1,11300 nM (active)
25,COc1ccc(C2c3ccc(OCc4ccccc4)cc3Oc3ncn(CCN4CCOCC4)c(=N)c32)cc1OC (centres undefined),11000 nM (active)
26,COc1cccc(C2C(C#N)=C(NC(=O)NCc3ccccc3)Oc3ccc4ccccc4c32)c1 (centres undefined),inactive
27,N#CC1=C(NC=NCc2ccccc2)Oc2ccc3ccccc3c2C1c1ccccc1 (centres undefined),779 nM (active)
28,N=c1c2c(ncn1-c1ccccc1)Oc1ccc3ccccc3c1C2c1ccc2c(c1)OCO2 (centres undefined),619 nM (active)
29,N=c1c2c(ncn1-c1ccccc1)Oc1ccc3ccccc3c1C2c1ccc2c(c1)CCO2 (centres undefined),124 nM (active)
